High-throughput results: PubChem, National Center for Advancing Translational Sciences (NCATS)
Rows were chosen to be rich in hits. Some 1.7% of all compounds tested hit in one or more screens of this group.
p53ts 32C kill – cytotoxicity in p53ts cells at permissive temperature; H1299-p53A138V at 32C, ATP luminescence viability, 24 h; Potency, µM (doses to about 46.1 µM), actives largely listed as cytotoxic; hit rate 0.93% among 130,000; AID 924; further: nearly all actives have a fitted effect of over 55% in size
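Cells: H1299 p53ts (A138V), 600/well, pre-incubated 16–30 h at 37C. Cpd up to 46 uM, 24 h, 32C. Readout: ATPlite luminescence, 20 min RT. Normalization: DMSO vs tamoxifen 100 uM. AC50 by Hill equation.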
IkB sig inh – suppresses IkB signaling in ABC-DLBCL reporter cells | ABC-DLBCL IkBa-CBG/CBR dual luciferase ratio, 4 h; response scale: scaled: untreated 0%, proteasome inhibitor 100% | Potency, µM (top dose mostly 57.1 µM) | hit rate 0.04% among 110,000 | AID 445; active means well fitted curve in the direction sought with a large enough effect in the signal ratio, not every such curve was filed as active; inconclusive means small, poorly fitted or top-dose-only effect, or a change in a side signal; the % refers to the signal ratio;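 further: the direction sought is a rising ratio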
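Curves were fitted separately to fusion (green), unfused (red) and ratio luminescence, then classed by r2, magnitude and activity. Cells: OCI-Ly3, 4 h compound plus doxycycline at 37C; 10 uM MG-132 defined full response.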
Peg3 imprint – induces erasure of genomic imprints in mouse ES cells | Potency, µM (series often up to 60.7 µM), actives largely listed as activators | hit rate 0.02% among 110,000 | mouse ES Peg3-LacZ reporter, beta-gal luminescence, 40 h
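Readout: BetaGlo luminescence (5 min, room temp) for LacZ from the normally silent maternal Peg3 allele in female Peg3LacZ-Neo ES cells. Cells 300/well, 40 h, 37C, 5% CO2. Data normalized per plate to negative controls.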
p53ts 39C kill – cytotoxicity in p53ts cells at nonpermissive temperature; hit rate 1.5% among 130,000; Potency, µM (top dose mostly 46.1 µM), actives largely listed as cytotoxic; H1299-p53A138V viability at 39C, ATP luminescence, 24 h; further: nearly all actives have a fitted effect of over 55% in size
Numbers stand for hits; n = inactive; u = inconclusive; x = not tested or not shown; [ ] = dose if it differs, or a comment. Unless noted, the call rests on the fitted dose curve; in most records, active means well fitted curve in the direction sought with a large enough effect; inconclusive means small, poorly fitted or top-dose-only effect, or another doubt; inactive means no such curve, though single readings can be large; an effect the other way counts as inactive or inconclusive.

SMILES	p53ts 32C kill	IkB sig inh	Peg3 imprint	p53ts 39C kill
CCOC(=O)c1sc(NC(=O)COC(=O)CNC(=O)C2CCCCC2)c(C(=O)OCC)c1C	u	x	x	3.16µM
CCOC(=O)c1c(C)c(C(=O)Nc2ccc3c(c2)OCO3)c(C)n1C	n	n	n	n
Cc1ccc(NC(=O)Nc2ccc3nc(N4CCN(C)CC4)cc(C)c3c2)cc1C	u	u	n[10.9 µM]	13µM
CCn1c(=N)c(C(=O)NC2CCCC2)cc2c(=O)n3cc(C)ccc3nc21	n	n	n[10.9 µM]	n
Cc1cc(N)n2ncc(-c3ccccc3)c2n1	u	u	n	10µM
CCCCCCCCCCCCC/C=C\[C@@H](O)[C@H](CO)NC(C)=O	n	n	n	31.6µM
Cc1cc2c(cc1S(=O)(=O)CCC(=O)N1CCN(c3ccccc3)CC1)OCC(=O)N2	n	u	n[10.9 µM]	u
COc1ccc(NC(=O)c2c(C)oc3ccc(O)c(CN4CCC(C)CC4)c23)cc1Cl	n	u	n[10.9 µM]	31.6µM
CC(C)NC(=O)C(c1ccccc1)N1Cc2ccccc2C1=O (centres undefined)	n	x	x	x
COC(=O)Cn1c(CN2CCc3ccccc3C2)nc2c1c(=O)n(C)c(=O)n2C	5.01µM	n	n	u
Cc1ccc2nc(/C(C#N)=N/O)[nH]c2c1	7.9µM	u	n	u
O=C(c1ccc(F)cc1)N1c2nc(-c3ccco3)nn2C2(CCCCC2)[C@@H]2CCCC[C@@H]21	n	n	n[10.9 µM]	n
COc1ccc(OC)c2sc(N(Cc3cccnc3)C(=O)c3ccc(C(C)=O)cc3)nc12	n	n	n[10.9 µM]	n
COc1ccc(Cl)cc1NC(=O)Cn1c(=O)n(CCCC(=O)NCCc2ccc(OC)c(OC)c2)c(=O)c2ccccc21	n	u	n[10.9 µM]	u
O=C(CN1C(=O)C2CCCCN2c2ccc(C(=O)N3CCCC3)cc21)NCc1ccc(F)cc1 (centres undefined)	n	n	n[10.9 µM]	n
COc1ccc(NC(=O)Cn2c(=O)n(CC(=O)NCCc3ccccc3)c(=O)c3ccccc32)cc1	n	n	n[10.9 µM]	n
Cc1ccc(NC(=O)CSc2nc3n[nH]c(C)c3c(=N)n2-c2cccc(C)c2)cc1	n	u	n[10.9 µM]	n
OCc1ccc(-c2ccc(-c3ccc(CO)s3)o2)s1	x	x	n	x
COc1ccc(NC(=O)c2nc(S(=O)(=O)Cc3ccc(C)cc3)ncc2Cl)cc1	u	n	n[10.9 µM]	6.3µM
COc1ccc(OC)c(CNC(=O)c2cc(-c3ccc(Cl)s3)nc3ccccc23)c1	n	u	n[10.9 µM]	n
O=C(Nc1nc2ccccc2[nH]1)c1ccc(F)cc1	3.2µM	u	n	2µM
CCc1nnc(NC(=O)c2nc(S(=O)(=O)Cc3ccc(C)cc3)ncc2Cl)s1	16µM	u	n[10.9 µM]	6.3µM
CC1CCN(C(=O)c2cc3c(=O)n(C)c4cc(Cl)ccc4c3s2)CC1	n	n	n[10.9 µM]	n
O=C1O/C(=C/Br)CCC1c1cccc2ccccc12 (centres undefined)	x	x	n	x
CC(=O)OC[C@@H]1O[C@H](CCO/N=C(\C)CCN2CCCCc3nc(C)c(C)cc32)C=C[C@@H]1OC(C)=O	n[9.22 µM]	x	x	n[9.22 µM]
SMILES	p53ts 32C kill	IkB sig inh	Peg3 imprint	p53ts 39C kill
Cc1ccc(CNC(=O)c2cc3c(s2)-c2c(C)cccc2OC3)cc1	n	u	n[10.9 µM]	u
Cc1ccc(N2C(=O)c3ccccc3C2O)nc1 (centres undefined)	4µM	u	n	5µM
COc1cccc(-c2cc(C(=O)N/N=C/c3ccccc3O)[nH]n2)c1	u	x	x	10µM
COc1ccccc1NC(=O)C1=C(C)Nc2nc(SCc3ccccc3F)nn2C1c1cccnc1 (centres undefined)	n	n	n[10.9 µM]	n
COc1ccc(Cl)cc1Nc1ccc2cc(S(=O)(=O)N3CCCCC3)ccc2n1	n	n	n[10.9 µM]	u
CCN(CC)C(=O)CSc1nc2cc3c(cc2c(=O)n1CCCCCC(=O)NCCc1ccc(OC)c(OC)c1)OCO3	n	n	n[10.9 µM]	n
COc1cc(C(=O)Oc2c(CN3CCOCC3)cc(Cl)c3cccnc23)cc(OC)c1OC	u	u	n	12.6µM
C=Cc1ccc(Cn2c(C(=O)O)c(CNCc3cc(OC)ccc3OC)c3ccc(C)cc32)cc1	u	u	n[10.9 µM]	12.6µM
C[C@@H](C(=O)O)c1ccc(N2Cc3ccccc3C2=O)cc1	10µM	u	n	5µM
COC(=O)c1ccc(Nc2nc(-c3ccc(C)cc3)nc3ccccc23)cc1	u	u	n[10.9 µM]	12.6µM
Cc1cc(C)cc(NC(=O)Cn2c(=O)n(CC(=O)NCCc3ccccc3)c(=O)c3ccccc32)c1	u	u	n[10.9 µM]	20µM
CN(C)c1ccc(CNC(=O)c2ccc3c(c2)N(C)C(=O)C2CCCCN32)cc1 (centres undefined)	n	n	n[10.9 µM]	n
Cc1ccc(NS(=O)(=O)c2ccc3[nH]c4c(c3c2)CCCCCC4)cc1Cl	n	u	n[10.9 µM]	25.1µM
COC(=O)[C@H]1[C@@H]2C[C@H]3c4[nH]c5ccccc5c4CCN3C[C@@H]2CC[C@@H]1O	n	u	n	n
CC[C@H](C)[C@@H]1O[C@]2(CC[C@@H]1C)C[C@H]1C[C@H](CC=C(C)[C@@H](O[C@@H]3C[C@H](OC)[C@H](O[C@@H]4C[C@H](OC)[C@H](O)[C@H](C)O4)[C@H](C)O3)[C@@H](C)C=CC=C3CO[C@@H]4[C@@H](O)C(C)=C[C@@H](C(=O)O1)[C@]34O)O2	u	n	n	13µM
Nc1ccc2nc(-c3ccc(Cl)cc3)[nH]c2c1	12.6µM	u	n	10µM
COc1cccc(C(=O)Nc2ccc(C)cc2)c1	15.8µM	u	n	15.8µM
Cc1c(C(=O)N(C)C)sc2c1c(=O)n(-c1ccc(Cl)c(Cl)c1)c(=O)n2CC(=O)Nc1ccc(Br)cc1F	n	n	n[10.9 µM]	n
